What is called inhibition is the relative decrease from the control value, in per cent.

SMILES strings stand for the structures. A number with no mark means an inactive call. Some of the results follow. Calls of active or inactive are those of the source. Unless noted, no stated cut-off is given here; in the data, active means activation above about 20%; inactive means the rest.

The target in assay [1] is Oxytocin receptor (Homo sapiens) (UniProt P30559). The assay is described as follows: oxytocin receptor activation, retest of hits – fluorescence, CHO-OTR cells, triplicate, confirmation (AID 434963;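 active means mean activation above about 20% derived from the earlier single-dose screen, limit read from the data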;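 further: peak over minimum fluorescence ratio per well during a 100 second FLIPR read; 0% = DMSO alone and 100% = oxytocin high control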). As to conditions: Fluo-8 calcium fluorescence, agonist, at 3 µM, stronger effect = higher value.
Assay [2] concerns the target Vasopressin V1a receptor (Homo sapiens) (UniProt P37288). Briefly: activators of vasopressin V1R in CHO cells – cell-based, triplicate, fluorescence, counter-screen for OXTR agonist project (AID 434991;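 active means mean activation over triplicate exceeds the hit threshold set in the earlier primary screen, cut at about 20% in these data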;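 further: peak over basal fluorescence ratio within a 100 second read; 0% = DMSO alone and 100% = 3 nM vasopressin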). As to conditions: Fluo-8 calcium fluorescence, at 3 µM, stronger effect = higher value.
For assay [3], the target named is Photoreceptor-specific nuclear receptor (Homo sapiens) (UniProt Q9Y5X4). The assay is described as follows: corepressor-releasing ligands of human NR2E3 – biochemical, TR-FRET, confirmation (AID 2379). As to conditions: cell-free NR2E3 corepressor release, 5 h, at 3.98 µM, stronger effect = higher value. (In general: TR-FRET usually uses a lanthanide donor and a delayed reading to cut background.)

In assay [4] the target is Peroxisome proliferator-activated receptor gamma (Homo sapiens) + Nuclear receptor corepressor 2 (Homo sapiens) (UniProt P37231+Q9Y618). Briefly: agonists of PPARg-NCOR2 corepressor interaction, counter-screen for NR2E3 agonist project, biochemical, TR-FRET (AID 504787; in the data active means inhibition above about 20%;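 further: 0% = DMSO vehicle and 100% = wells without protein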). As to conditions: TR-FRET PPARg-NCOR2 coregulator interaction, at 3.98 µM, stronger effect = higher value. For orientation: Counterscreens check selectivity or assay interference.

In assay [5] the target is Glutathione S-transferase omega-1 (Homo sapiens) (UniProt P78417). Briefly: recombinant GSTO1 blockers, retest – biochemical, fluorescence polarization, triplicate, counter-screen for RBBP9 inhibitor project, confirmation (AID 2176;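 active means inhibition above the primary screen's cutoff, its mean inhibition plus 3 SD, cut at about 35% in these data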;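 further: loss of polarization as inhibitors block binding of rhodamine sulfonate ester activity probe; 0% = GSTO1 with DMSO and 100% = wells lacking GSTO1 enzyme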). As to conditions: recombinant GSTO1, probe fluorescence polarization; at 5.96 µM; stronger effect = higher value. (Fluorescence polarisation rises when a labelled molecule tumbles more slowly, as on binding a larger partner.)

Assay [6] has as its target Nuclear receptor coactivator 3 (Homo sapiens) (UniProt Q9Y6Q9). Briefly: NCOA3 GAL4-fusion reporter inhibition – cell-based, luminescence, quadruplicate, confirmation (AID 588792;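 active means mean inhibition over 43.08%, the solvent-only control mean plus 3 SD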;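 further: 0% = DMSO treated cells and 100% = gossypol at 36 µM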). As to conditions: HEK293 GAL4-SRC3 luciferase reporter, at 3.6 µM, stronger effect = higher value.
Assay [7] relates to transactivating tegument protein VP16 (Human herpesvirus 1), Gal4-VP16 luciferase reporter. Briefly: repression of VP16-driven luciferase reporter – cell-based, luminescence, high throughput, counter-screen for SRC3 inhibitor project (AID 588794; in the data active means inhibition above about 30%). As to conditions: mammalian cells, at 3.6 µM, stronger effect = higher value.
Assay [8] can be described thus: StAR promoter reporter inhibitors, counter-screen for LRH-1 inverse agonist project, cell-based, luminescence, high throughput (AID 651611; in the data active means inhibition above about 28%). As to conditions: StAR promoter luciferase reporter counterscreen, at 3.6 µM, stronger effect = higher value.
The target of assay [9] is Nuclear receptor subfamily 5 group A member 2 (Homo sapiens) (UniProt O00482). The assay is described as follows: NR5A2 activity suppression in reporter cells – cell-based, luminescence, confirmation (AID 651613; in the data active means inhibition above about 42%;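 further: HEK293T cells co-transfected with LRH-1 and StAR promoter luciferase reporter; 0% = vehicle wells and 100% = parental cells lacking receptor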). As to conditions: cell-based LRH-1 luciferase reporter, inverse agonism; at 3.6 µM; stronger effect = higher value.
Assay [10] deals with Steroidogenic factor 1 (Homo sapiens) (UniProt Q13285). The assay is described as follows: inverse agonism at SF1 nuclear receptor – cell-based, luminescence, high throughput, counter-screen for LRH-1 inverse agonist project (AID 651614; in the data active means inhibition above about 44%;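 further: cells cotransfected with StAR promoter reporter and SF1 expression vector; 0% = vehicle on cells with receptor and 100% = vehicle on cells lacking receptor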). As to conditions: cell-based SF1 luciferase reporter, at 3.6 µM, stronger effect = higher value.
Assay [11] is described as follows: compounds suppressing VP16-driven luciferase signal – cell-based, luminescence, high throughput, counter-screen for LRH-1 inverse agonist project (AID 651615; in the data active means inhibition above about 33%). As to conditions: Gal4-VP16 luciferase reporter cells, at 3.6 µM, stronger effect = higher value.
Assay [12] addresses Lytic switch protein BZLF1 (Epstein-Barr virus (strain B95-8)) (UniProt P03206). Briefly: blockers of Zta-ZRE DNA complex – biochemical, fluorescence polarization, triplicate, confirmation (AID 2361;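 active means mean inhibition across triplicate runs above the hit threshold derived for the original primary screen, cut at about 33% in these data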;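 further: 0% = Zta with DMSO and 100% = wells lacking Zta protein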). As to conditions: Zta-ZRE DNA binding, at 11.1 µM, stronger effect = higher value.
Assay [13] concerns Epstein-Barr virus nuclear antigen 1 (EBNA-1), Human herpesvirus 4. The assay is described as follows: blockers of EBV EBNA-1 binding to DNA – biochemical, fluorescence polarization, counter-screen for ZTA inhibitor project (AID 2362; call rule not given here). As to conditions: EBNA-1 DNA binding, at 14.8 µM, stronger effect = higher value.
For assay [14], the target named is Receptor-interacting serine/threonine-protein kinase 2 (Homo sapiens) (UniProt O43353). Briefly: inhibitors of RIPK2 association with NOD2 – fluorescence, CHO cells, BLA complementation, triplicate, confirmation (AID 624370;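 active means mean inhibition across replicates above a set limit taken from the earlier primary screen, cut at about 21% in these data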;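 further: 0% = DMSO-only wells and the high end = clavulanate BLA-blocked wells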). As to conditions: CCF4 FRET, at 4.98 µM, stronger effect = higher value.
A short description of assay [15]: BLA reporter readout interference – cell-based, CHO-K1 CMV-bla, CCF4 FRET, fluorescence, artefact control for NOD2-RIPK2 interaction inhibitor project, confirmation (AID 624371;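 active means mean inhibition above the low-control mean inhibition plus three low-control SD, cut at about 11% in these data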;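 further: 0% = DMSO only wells and 100% = clavulanate high control wells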). As to conditions: CCF4 FRET ratio, counterscreen, at 4.98 µM, stronger effect = higher value.
Assay [16] addresses Insulin-degrading enzyme (Homo sapiens) (UniProt P14735). Briefly: cellular IDE Abeta-cleavage inhibition – fluorescence polarization, HEK cells, FAbetaB substrate, confirmation (AID 435028;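 active means mean inhibition across triplicate wells above the cutoff set by the earlier primary insulin-degrading enzyme screen, cut at about 16% in these data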;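 further: 0% = DMSO wells and 100% = 60 µM reference IDE inhibitor Ii1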). As to conditions: at 5.59 µM, stronger effect = higher value.
The nature of assay [17]: HEK cell viability loss – luminescence, cytotoxicity control for IDE inhibitor project (AID 449730; in the data active means inhibition above about 22%;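 further: 0% = vehicle wells and 100% = reference cytotoxic drug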). As to conditions: HEK293 cytotoxicity, ATP luminescence; at 5.59 µM; stronger effect = higher value.

Peroxisome proliferator-activated receptor gamma (Homo sapiens) + Nuclear receptor corepressor 2 (Homo sapiens), sequence (P37231 whole entry, looked up): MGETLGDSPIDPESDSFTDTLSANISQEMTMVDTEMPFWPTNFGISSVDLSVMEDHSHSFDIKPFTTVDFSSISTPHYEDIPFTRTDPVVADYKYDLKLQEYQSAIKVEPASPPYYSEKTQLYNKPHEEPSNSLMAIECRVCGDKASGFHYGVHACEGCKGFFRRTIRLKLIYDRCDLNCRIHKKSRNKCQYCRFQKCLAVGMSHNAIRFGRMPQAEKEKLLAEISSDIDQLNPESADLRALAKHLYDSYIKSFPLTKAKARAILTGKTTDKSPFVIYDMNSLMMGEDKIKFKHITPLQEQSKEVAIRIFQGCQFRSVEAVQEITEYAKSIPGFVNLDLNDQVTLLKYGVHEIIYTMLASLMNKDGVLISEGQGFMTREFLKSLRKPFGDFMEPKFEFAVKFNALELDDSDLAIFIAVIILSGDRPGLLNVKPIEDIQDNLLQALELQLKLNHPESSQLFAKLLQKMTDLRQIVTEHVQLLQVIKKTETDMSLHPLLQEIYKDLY
Peroxisome proliferator-activated receptor gamma (Homo sapiens) + Nuclear receptor corepressor 2 (Homo sapiens), sequence (Q9Y618 whole entry, looked up): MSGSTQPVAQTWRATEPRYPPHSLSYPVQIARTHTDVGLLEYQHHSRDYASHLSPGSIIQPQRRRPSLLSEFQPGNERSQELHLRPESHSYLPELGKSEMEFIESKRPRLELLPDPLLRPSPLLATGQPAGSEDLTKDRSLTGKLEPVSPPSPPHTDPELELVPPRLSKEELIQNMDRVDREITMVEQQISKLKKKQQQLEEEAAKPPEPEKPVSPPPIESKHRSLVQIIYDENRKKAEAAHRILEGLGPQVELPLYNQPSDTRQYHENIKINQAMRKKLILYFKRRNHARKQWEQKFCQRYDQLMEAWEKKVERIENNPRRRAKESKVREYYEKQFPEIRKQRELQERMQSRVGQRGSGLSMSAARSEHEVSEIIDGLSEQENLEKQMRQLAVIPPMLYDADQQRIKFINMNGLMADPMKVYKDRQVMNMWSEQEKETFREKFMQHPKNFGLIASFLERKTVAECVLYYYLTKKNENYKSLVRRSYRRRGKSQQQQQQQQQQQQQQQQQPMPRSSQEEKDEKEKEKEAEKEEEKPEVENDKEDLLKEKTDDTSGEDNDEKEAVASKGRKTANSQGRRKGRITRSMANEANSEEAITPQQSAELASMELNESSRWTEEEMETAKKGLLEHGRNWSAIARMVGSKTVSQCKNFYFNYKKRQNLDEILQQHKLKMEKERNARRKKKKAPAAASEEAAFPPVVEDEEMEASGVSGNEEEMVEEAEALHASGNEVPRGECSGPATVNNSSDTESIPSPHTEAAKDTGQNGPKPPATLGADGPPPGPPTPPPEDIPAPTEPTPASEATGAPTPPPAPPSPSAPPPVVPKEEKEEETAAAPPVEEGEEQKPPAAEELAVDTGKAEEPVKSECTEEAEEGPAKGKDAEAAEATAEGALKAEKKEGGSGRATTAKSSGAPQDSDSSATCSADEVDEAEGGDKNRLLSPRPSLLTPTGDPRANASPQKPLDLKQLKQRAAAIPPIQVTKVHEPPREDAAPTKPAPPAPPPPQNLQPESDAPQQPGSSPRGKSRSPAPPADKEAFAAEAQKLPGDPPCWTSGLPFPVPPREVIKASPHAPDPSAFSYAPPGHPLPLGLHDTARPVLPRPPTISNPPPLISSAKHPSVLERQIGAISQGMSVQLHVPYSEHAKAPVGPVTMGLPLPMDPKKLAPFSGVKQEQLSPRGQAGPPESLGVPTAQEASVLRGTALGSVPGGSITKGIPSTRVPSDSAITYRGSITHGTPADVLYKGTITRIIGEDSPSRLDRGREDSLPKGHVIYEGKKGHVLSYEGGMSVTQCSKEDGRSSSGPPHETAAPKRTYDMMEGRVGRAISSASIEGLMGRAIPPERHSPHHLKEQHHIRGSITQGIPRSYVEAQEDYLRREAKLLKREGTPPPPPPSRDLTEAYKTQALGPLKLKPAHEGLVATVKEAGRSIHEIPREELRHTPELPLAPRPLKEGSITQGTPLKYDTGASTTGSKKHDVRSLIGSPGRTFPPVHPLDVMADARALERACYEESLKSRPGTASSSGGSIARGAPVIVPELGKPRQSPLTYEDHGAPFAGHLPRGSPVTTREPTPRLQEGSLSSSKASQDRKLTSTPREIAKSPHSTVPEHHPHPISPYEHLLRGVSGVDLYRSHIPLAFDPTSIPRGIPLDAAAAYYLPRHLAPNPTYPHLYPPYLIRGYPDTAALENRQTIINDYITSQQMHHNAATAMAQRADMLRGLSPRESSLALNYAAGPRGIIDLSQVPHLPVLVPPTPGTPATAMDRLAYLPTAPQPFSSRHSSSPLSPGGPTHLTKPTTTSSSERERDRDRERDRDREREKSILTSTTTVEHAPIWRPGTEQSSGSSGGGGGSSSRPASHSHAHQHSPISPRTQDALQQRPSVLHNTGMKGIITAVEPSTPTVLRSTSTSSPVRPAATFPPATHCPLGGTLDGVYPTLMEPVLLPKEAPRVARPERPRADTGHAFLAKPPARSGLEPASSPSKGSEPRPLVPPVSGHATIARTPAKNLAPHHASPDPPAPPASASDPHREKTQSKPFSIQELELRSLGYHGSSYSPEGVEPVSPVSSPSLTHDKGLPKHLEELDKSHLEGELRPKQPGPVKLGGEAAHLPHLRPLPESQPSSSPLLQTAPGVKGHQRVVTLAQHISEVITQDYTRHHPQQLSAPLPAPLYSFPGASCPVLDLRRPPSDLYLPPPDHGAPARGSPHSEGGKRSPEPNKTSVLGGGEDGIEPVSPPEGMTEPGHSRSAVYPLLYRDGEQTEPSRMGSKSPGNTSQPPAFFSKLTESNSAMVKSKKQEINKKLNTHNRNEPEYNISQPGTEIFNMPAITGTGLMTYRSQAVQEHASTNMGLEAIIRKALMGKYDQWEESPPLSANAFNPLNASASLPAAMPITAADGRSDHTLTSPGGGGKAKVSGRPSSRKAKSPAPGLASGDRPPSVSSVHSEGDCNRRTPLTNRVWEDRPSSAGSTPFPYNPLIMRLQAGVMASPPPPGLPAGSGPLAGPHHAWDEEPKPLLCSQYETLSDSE
Photoreceptor-specific nuclear receptor (Homo sapiens), sequence (Q9Y5X4 whole entry, looked up): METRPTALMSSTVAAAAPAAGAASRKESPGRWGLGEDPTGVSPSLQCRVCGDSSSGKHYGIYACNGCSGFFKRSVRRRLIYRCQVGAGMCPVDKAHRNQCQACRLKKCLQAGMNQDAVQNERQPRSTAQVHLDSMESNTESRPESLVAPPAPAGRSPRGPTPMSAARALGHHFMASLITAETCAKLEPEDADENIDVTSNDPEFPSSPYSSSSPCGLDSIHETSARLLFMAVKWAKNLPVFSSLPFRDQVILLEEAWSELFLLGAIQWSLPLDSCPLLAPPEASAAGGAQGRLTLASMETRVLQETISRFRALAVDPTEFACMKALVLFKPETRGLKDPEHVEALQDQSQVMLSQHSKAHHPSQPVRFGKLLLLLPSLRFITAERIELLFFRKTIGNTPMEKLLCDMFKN
Vasopressin V1a receptor (Homo sapiens), sequence (P37288 whole entry, looked up): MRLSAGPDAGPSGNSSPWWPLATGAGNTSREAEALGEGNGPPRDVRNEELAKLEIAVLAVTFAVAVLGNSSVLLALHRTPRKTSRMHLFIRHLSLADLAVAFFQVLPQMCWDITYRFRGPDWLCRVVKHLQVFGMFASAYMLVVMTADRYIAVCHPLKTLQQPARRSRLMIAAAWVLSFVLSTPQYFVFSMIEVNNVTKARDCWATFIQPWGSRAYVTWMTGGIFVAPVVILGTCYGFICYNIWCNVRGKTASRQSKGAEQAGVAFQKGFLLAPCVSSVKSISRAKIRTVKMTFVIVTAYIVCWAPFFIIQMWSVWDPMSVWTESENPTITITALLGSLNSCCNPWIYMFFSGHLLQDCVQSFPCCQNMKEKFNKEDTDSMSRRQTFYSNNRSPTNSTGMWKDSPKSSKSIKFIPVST
Oxytocin receptor (Homo sapiens), sequence (P30559 whole entry, looked up): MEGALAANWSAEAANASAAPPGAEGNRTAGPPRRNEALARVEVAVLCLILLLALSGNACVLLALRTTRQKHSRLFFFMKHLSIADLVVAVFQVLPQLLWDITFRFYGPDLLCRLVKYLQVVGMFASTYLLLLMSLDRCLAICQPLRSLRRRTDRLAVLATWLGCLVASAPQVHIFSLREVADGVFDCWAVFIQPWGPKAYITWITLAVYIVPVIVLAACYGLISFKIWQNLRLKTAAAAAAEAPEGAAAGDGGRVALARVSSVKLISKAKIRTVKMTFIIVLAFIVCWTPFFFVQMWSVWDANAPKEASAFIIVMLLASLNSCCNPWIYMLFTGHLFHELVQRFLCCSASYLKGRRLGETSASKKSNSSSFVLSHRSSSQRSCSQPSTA
Glutathione S-transferase omega-1 (Homo sapiens), sequence (P78417 whole entry, looked up): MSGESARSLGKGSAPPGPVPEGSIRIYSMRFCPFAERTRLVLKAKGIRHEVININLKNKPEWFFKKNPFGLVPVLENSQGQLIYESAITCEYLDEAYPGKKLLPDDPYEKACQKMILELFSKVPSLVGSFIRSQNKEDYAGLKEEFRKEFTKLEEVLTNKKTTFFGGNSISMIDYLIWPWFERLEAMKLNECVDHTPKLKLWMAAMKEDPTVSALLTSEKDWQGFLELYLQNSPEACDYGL
Lytic switch protein BZLF1 (Epstein-Barr virus (strain B95-8)), sequence (P03206 whole entry, looked up): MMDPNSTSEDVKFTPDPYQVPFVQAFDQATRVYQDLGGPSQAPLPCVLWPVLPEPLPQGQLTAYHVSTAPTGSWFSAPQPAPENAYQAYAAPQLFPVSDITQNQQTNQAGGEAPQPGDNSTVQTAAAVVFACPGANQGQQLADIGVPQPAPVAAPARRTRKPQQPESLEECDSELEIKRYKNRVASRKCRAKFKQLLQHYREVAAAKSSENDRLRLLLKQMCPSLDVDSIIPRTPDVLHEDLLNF

On to `C/C(=N\NS(=O)(=O)c1ccc(Cl)cc1)c1ccc(NC(=O)c2ccco2)cc1`, for which the results for the activation in assay [1] and in [2] were 17.6% and 11.1%, respectively.
`N#Cc1ccccc1Sc1ccccc1C(=O)OCC(=O)NC1CCCCC1`: in assay [3], the activation (reported as inhibition) is 10.1%. The inhibition in [4] was 21.8% (active).
On to `CCN(CCCNC(=O)c1ccc2c(c1)NC(=O)CN2C)c1cccc(C)c1`, for which the inhibition is 36.3% (active) in assay [5], 10.3% in [6] and 1.36% in [7].
For `O=C(c1ccco1)N1CCN(C(=O)C2CC(c3ccc(F)cc3)=NO2)CC1` (stereo unspecified), the activation is -0.63% in assay [1] and 0.05% in assay [2].
Consider `Cc1nn(-c2ccccc2)c(C)c1NC(=O)CCl`, for which the inhibition is 83.7% (active) in assay [5]; 28.1% (active) in assay [8]; 35.5% in [9]; 61.1% (active) in assay [10]; -83.9% in [11].
`C#CCOCCOCCOCCNc1nc(N2CCN(C(=O)CCCCCCCCCCNC(=O)[C@H]([C@@H](C)CC)n3cc(CCCCN=C(N)N)nn3)CC2)nc(N2CCN(C(=O)CCCCCCCCCCNC(=O)[C@H](CO)n3cc(CCCSC)nn3)CC2)n1`: the figures for the inhibition in assay [12] and in assay [13] were 57.5% (active) and 1.4%, respectively.
On to `O=C1C(=O)N(CCN2CCOCC2)C(c2cccc(Cl)c2)/C1=C(/O)c1ccc2c(c1)OCO2` (stereo unspecified), for which the activation (reported as inhibition) in assay [3] was 32.8% (active). The inhibition in [4] was 31.2% (active).
For `CCOC(=O)c1ccc(NC(=S)N2CCN(c3ccccn3)CC2)cc1`, the activation (reported as inhibition) in [3] is -3.59%. Besides, the inhibition in assay [4] is -8.54%.
For the compound `CN1CCN(CCCNC(=O)c2ccc(/C=C3\Oc4ccccc4N(Cc4ccc(Cl)cc4)C3=O)cc2)CC1`, the inhibition in assay [12] was 51.8% (active); in assay [13] it was -1.35%; in assay [14], 29% (active); in [15], 12% (active).
For the compound `O=C(C1=C[C@H](c2coc3ccccc3c2=O)C[C@H](OCc2ccc(CO)cc2)O1)N1CCN(Cc2ccccc2)CC1`, the inhibition was 2.63% in [16] and 17.5% in assay [17].
